Records with an inconclusive call do not appear. A number with no mark means an inactive call. Active and inactive are the calls of the source. The call rests on the fitted dose curve; in most records, active means well fitted inhibition curve with a large enough effect; inconclusive means small, poorly fitted or top-dose-only effect; inactive means flat fitted curve, though single readings scatter.

These results are taken from PubChem BioAssay AID624094 (National Center for Advancing Translational Sciences (NCATS), 2012).

For the experiment, the target named is Dual specificity protein kinase CLK4 (Homo sapiens) (UniProt Q9HAZ1). Put plainly: Confirmation Assay for Inhibitors of Clk4 (Kinase-Glo Assay): KU probe. The note with it: recombinant Clk4, Kinase-Glo ATP luminescence; series mostly up to 76.9 µM; activity, negative = inhibition: at the top concentration. As for the experimental part: NIH Molecular Libraries Probe Production Centers Network [MLPCN] NIH Chemical Genomics Center [NCGC] MLPCN Grant: 1R03MH084827-01 Assay Submitter (PI): Tom Misteli NCGC Assay Overview: Clk4 (Invitrogen, cat# PV3839) was assayed using ATP and the RS repeat peptide (AnaSpec cat # 61722) as substrates. Following the Clk4 reaction, the remaining ATP levels were detected using Promega Kinase-Glo technology wherein the remaining ATP from the kinase reaction is detected using Ultra-Glo luciferase and D-luciferin which generates a bioluminescence signal from the ATP.
Dual specificity protein kinase CLK4 (Homo sapiens), sequence (Q9HAZ1 whole entry, looked up): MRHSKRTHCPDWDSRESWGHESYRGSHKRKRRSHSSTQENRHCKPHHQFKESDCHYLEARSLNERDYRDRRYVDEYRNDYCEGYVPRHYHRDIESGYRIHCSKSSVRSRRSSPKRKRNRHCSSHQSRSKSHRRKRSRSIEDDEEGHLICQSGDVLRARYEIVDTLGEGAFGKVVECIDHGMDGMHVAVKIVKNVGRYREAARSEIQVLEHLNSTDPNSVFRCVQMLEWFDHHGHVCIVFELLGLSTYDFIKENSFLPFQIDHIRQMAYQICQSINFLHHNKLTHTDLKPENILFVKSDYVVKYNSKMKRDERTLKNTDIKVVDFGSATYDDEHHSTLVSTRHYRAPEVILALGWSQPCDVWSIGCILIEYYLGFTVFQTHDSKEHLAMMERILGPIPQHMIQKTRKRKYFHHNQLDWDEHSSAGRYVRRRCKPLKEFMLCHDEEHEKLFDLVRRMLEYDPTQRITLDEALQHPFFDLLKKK
NCGC Assay Protocol Summary: Two uL/well of substrate-buffer solution (100 uM RS peptide, 1 uM ATP, 25 mM Tris pH7.5, 10 mM MgCl2, 0.5 mM EGTA, 2.5 mM DTT, 0.01% Triton X-100 final concentration) was dispensed into 1536-well, assay plates (Greiner, solid white medium-binding plates) with Aurora Discovery BioRAPTR Flying Reagent Dispenser (FRD; Beckton-Dickenson). Using a Kalypsys pin tool equipped with a 1536-pin tool, 23 nL of compound solution was transferred to the assay plate. One uL/ well Clk4-buffer solution (25 nM Clk4, 25 mM Tris pH 7.5, 10 mM MgCl2, 0.5 mM EGTA, 2.5 mM DTT, 0.01% Triton X-100, final concentrations) was then added using the FRD yielding a total kinase reaction volume of 3 uL/ well. After 4.5 hours of room temperature incubation, 3 uL Kinase-Glo reagent was added for a final assay volume of 6 uL/ well. Luminescence was detected with the ViewLux plate reader (Perkin Elmer, Waltham, MA) after 5 min incubation using a 5 second exposure time and 2x binning.
For orientation: In Kinase-Glo more light means more ATP remaining.
As for `c1cc(-c2ccoc2)nc(-c2ccc3c(c2)OCO3)n1`, the Potency is 4.12 µM (active). For the compound `Clc1ccc(CNc2nccc(-c3ccc4c(c3)OCO4)n2)cc1`, the Potency is 0.0519 µM (active).

On to `CN(C)c1ccc(-c2nccc(NCc3cccs3)n2)cc1`, for which the Potency was 9.23 µM (active). In the case of `Brc1ccc(CNc2nccc(-c3ccc4c(c3)OCO4)n2)cc1Br`, the Potency is 0.0823 µM (active). On to `COc1ccc(CNc2ccnc(-c3cccc(OC)c3)n2)cc1`, for which the Potency was 23.2 µM (active).

For `Clc1cncc(CNc2ccnc(-c3ccc4c(c3)OCO4)n2)c1`, the Potency was 16.4 µM (active). As to `Clc1ccc(CNc2ncncc2-c2ccc3c(c2)OCO3)cc1Cl`, the Potency is 0.582 µM (active). Still for that read-out and setting: the same measure for `Clc1cc(Cl)cc(CNc2cc(-c3ccc4c(c3)OCO4)ncn2)c1`: 1.64 µM (active); for `Cc1csc(CNc2ncnc3ccc(-c4ccc(C(=O)O)o4)cc23)n1`: 0.292 µM (active); for `COc1cccc(-c2ccnc(NCc3ccc(Cl)c(Cl)c3)n2)c1`: 3.68 µM (active). As to `c1nc(NC[C@@H]2CCCO2)c2cc(-c3ccc4c(c3)OCO4)ccc2n1`, the Potency was 0.0292 µM (active).

For the compound `O=C(O)c1ccc(-c2ccc3ncnc(NCC4CCCO4)c3c2)o1` (stereo not given), the Potency was 0.654 µM (active). With `Cc1noc(C)c1-c1nccc(NCc2ccc(Cl)c(Cl)c2)n1`, the “activity, negative = inhibition” value was -4.48%. With `Clc1ccc(CNc2nccc(-c3ccc4cn[nH]c4c3)n2)cc1Cl`, the Potency is 5.82 µM (active). For `c1cncc(CNc2ccnc(-c3ccc4cn[nH]c4c3)n2)c1`, the Potency was 0.292 µM (active).

`CN(CC1CCCCC1)c1ncnc2ccc(-c3ccc4c(c3)OCO4)cc12`: the Potency was 0.184 µM (active).

For the compound `CC(C)(C)CNc1ncnc2ccc(-c3ccc(C(=O)O)o3)cc12`, the Potency was 0.463 µM (active). For the compound `c1coc(-c2ccnc(-c3ccc4c(c3)OCO4)n2)c1`, the Potency was 8.23 µM (active). As for `COc1cccc(-c2ncccn2)c1`, the Potency was 14.6 µM (active). Consider `COc1ccc(-c2ccnc(NCc3ccc(Cl)c(Cl)c3)n2)cc1`, for which the Potency is 0.184 µM (active).

Turning to `O=c1cnc2cnc(Nc3ccccc3)nc2n1CCc1ccccc1`, the Potency was 0.184 µM (active). With `c1cncc(CNc2nccc(-c3ccc4[nH]ncc4c3)n2)c1`, the Potency was 0.026 µM (active). Regarding `Fc1cncc(CNc2ccnc(-c3ccc4c(c3)OCO4)n2)c1`, the Potency was 8.23 µM (active).

Turning to `c1cncc(CNc2cc(-c3ccc4c(c3)OCO4)ncn2)c1`, the Potency is 6.54 µM (active). The same measure, in the same setting: for `Clc1ccc(CNc2nccc(-c3ccc4c(c3)OCO4)n2)cc1Cl` the value was 0.0412 µM (active); for `COc1ccc(-c2nccc(NCc3ccc(Cl)c(Cl)c3)n2)cc1`, 11.6 µM (active); for `COc1cccc(-c2nccc(NCc3ccc(Cl)c(Cl)c3)n2)c1`, 14.6 µM (active). Turning to `c1nc(NCC2CCCCO2)c2cc(-c3ccc4c(c3)OCO4)ccc2n1` (stereo not given), the Potency is 0.0292 µM (active). `Fc1ccc(CNc2ccnc(-c3ccc4c(c3)OCO4)n2)cc1F`: the Potency is 18.4 µM (active). Consider `COc1cccc(-c2ccnc(NCc3ccc(Cl)cc3)n2)c1`, for which the Potency was 5.82 µM (active). For the compound `c1nc(NCC2CCCOC2)c2cc(-c3ccc4c(c3)OCO4)ccc2n1` (stereo not given), the Potency is 0.0654 µM (active). On the same count and under the same terms, the same measure for `Cc1c(-c2ccnc(Nc3cc(Br)cc(C(F)(F)F)c3)n2)sc(=O)n1C`: 0.0519 µM (active). In the case of `c1ccc(CNc2ccnc(-c3ccc4c(c3)OCO4)n2)cc1`, the Potency is 23.2 µM (active). Consider `Clc1ccc(CNc2ccnc(-c3ccc4c(c3)OCO4)n2)cc1Cl`, for which the Potency was 13 µM (active).

`O=C(Nc1ccnc(-c2ccc3c(c2)OCO3)n1)c1cnc(Cl)c(Cl)c1`: the “activity, negative = inhibition” value was -17.8%. For the compound `Cc1c(-c2ccnc(NCc3cccnc3)n2)sc(=O)n1C`, the Potency was 0.0463 µM (active). Same read-out and setting: for `Clc1ccc(CNc2nccc(-c3ccc4c(c3)OCCO4)n2)cc1Cl` the value was 0.116 µM (active); for `c1nc(NCC2CC2)c2cc(-c3ccc4c(c3)OCO4)ccc2n1`, 0.0328 µM (active). `c1nc(NCC2CCOC2)c2cc(-c3ccc4c(c3)OCO4)ccc2n1` (stereo not given): the Potency is 0.0582 µM (active). For the compound `c1cc(-c2ccc3c(c2)OCO3)nc(Nc2ccc3c(c2)OCO3)n1`, the Potency was 0.116 µM (active).
